The values below come from PubChem BioAssay (NCI).

Test systems include HCT-15 colon; HT29 colon; SNB-75 CNS; SNB-19 CNS; U251 CNS; PC-3 prostate; SK-MEL-5 melanoma; UACC-62 melanoma; LOX IMVI melanoma; SK-MEL-28 melanoma.
Assay in all cases: NCI-60 one-dose screen, 48 h (100 = growth as untreated, 0 = no growth, -100 = all killed)
Settings in all cases: 10 µM unless noted

SMILES strings stand for the structures. This is part of a sample that, as a whole, favours compounds with a hit. Of some 83,000 tested, about 20% had one in any assay.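 The endpoint reported here, percent growth, reads 100 for growth as untreated, 0 for no net growth and -100 for all cells dead.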 A number with no mark means an inactive call. Activity calls are given as the source filed them. How the source made its calls: active means growth percent below 10; inactive means the rest.

As to `CC(=O)O[C@H](C[C@H](C(C)C)N(C)C(=O)[C@@H](NC(=O)[C@H]1CCCCN1C)C(C)C)c1cccc(C(=O)N[C@@H](Cc2ccccc2)C[C@H](C)C(=O)O)n1`, the growth in the assay with HCT-15 colon is 9.65% (active); in the assay on HT29 colon, 2.72% (active); in the assay with SNB-75 CNS it was 27.6%; in the assay on SNB-19 CNS it was 22.4%; in the assay with U251 CNS, 10.9%; in the assay with PC-3 prostate, 26.4%. For the same compound, the growth in the assay with SK-MEL-5 melanoma is -39.2% (active); with UACC-62 melanoma, 36.3%; with LOX IMVI melanoma, 14.6%; in the assay with SK-MEL-28 melanoma, 65%.
On to `CC(CO)NC1CCCCC1` (centres undefined), for which the growth with HCT-15 colon was 100%; in the assay with HT29 colon, 117%; in the assay on SNB-75 CNS, 86.9%; in the assay with SNB-19 CNS, 102%; in the assay with U251 CNS it was 98.9%; with PC-3 prostate, 105%. Besides, the growth with SK-MEL-5 melanoma is 104%; in the assay on UACC-62 melanoma it was 104%; in the assay with LOX IMVI melanoma it was 94.3%; with SK-MEL-28 melanoma, 114%.
For the compound `COc1cc(/C=C\c2cc(OC)c(OC)c(OC)c2)cc(N/C=C\C(=O)c2cc(OC)c(OC)c(OC)c2)c1OC`, the growth is 19.6% in the assay on HCT-15 colon; 3.93% (active) in the assay on HT29 colon; -6.67% (active) with SNB-75 CNS; 43.4% with SNB-19 CNS; 31% in the assay on U251 CNS; 21.1% in the assay on PC-3 prostate. For the same compound, the growth in the assay with SK-MEL-5 melanoma was 5.18% (active); in the assay with UACC-62 melanoma it was 16.8%; in the assay with LOX IMVI melanoma, 28.6%.
Consider `COc1ccc(/C=C/c2cc(OC)c(OC)c(OC)c2)cc1NC(=O)/C=C/c1ccc(F)cc1`, for which the growth in the assay on HCT-15 colon is 25.2%; with HT29 colon, 9.9% (active); with SNB-75 CNS, 3.26% (active); in the assay with SNB-19 CNS it was 33.5%; in the assay on U251 CNS it was 36.8%; with PC-3 prostate it was 28.7%. For the same compound, the growth in the assay on SK-MEL-5 melanoma is 7.06% (active); in the assay on UACC-62 melanoma, 35.5%; in the assay with LOX IMVI melanoma it was 39%; in the assay on SK-MEL-28 melanoma, 47.2%.
Turning to `COc1ccc([As]=[As]c2ccc(OC)c(NCS(=O)(=O)O)c2)cc1NCS(=O)(=O)O` (centres undefined), the growth was -72.2% (active) in the assay on HCT-15 colon; 39.8% with HT29 colon; 36.9% with SNB-75 CNS; 0.15% (active) in the assay on SNB-19 CNS; -43% (active) in the assay on U251 CNS; 32.5% with PC-3 prostate. In addition, the growth was 1.61% (active) in the assay with SK-MEL-5 melanoma, 17% in the assay with UACC-62 melanoma, 5.45% (active) in the assay on LOX IMVI melanoma and 0.0807% (active) with SK-MEL-28 melanoma.
As for `CC(C)CCC1(CCCl)C(=O)NC(=O)NC1=O`, the growth with HCT-15 colon is 98.9%; with HT29 colon, 109%; with SNB-75 CNS it was 85.3%; in the assay with SNB-19 CNS it was 97.7%; with U251 CNS it was 94.4%; in the assay with PC-3 prostate it was 98.8%. The growth with SK-MEL-5 melanoma was 97.4%; in the assay on UACC-62 melanoma, 97.6%; in the assay with LOX IMVI melanoma, 97%; with SK-MEL-28 melanoma, 98.4%.
Take `O=C([O][Hg][CH2]C1COCC([CH2][Hg][O]C(=O)c2ccccc2)O1)c1ccccc1` (centres undefined): the growth was -83% (active) in the assay on HCT-15 colon; 50.4% with HT29 colon; 92% with SNB-75 CNS; 102% in the assay with SNB-19 CNS; 58.9% with U251 CNS; 91.9% in the assay with PC-3 prostate. In addition, the growth was 102% in the assay with SK-MEL-5 melanoma, 91% in the assay on UACC-62 melanoma, 11.4% with LOX IMVI melanoma and 115% in the assay on SK-MEL-28 melanoma.
Regarding `O=C1C(Cl)=C(N2CCOCC2)C(=O)c2ccccc21`, the growth with HCT-15 colon is 71.5%; in the assay with HT29 colon, 116%; in the assay with SNB-75 CNS it was 102%; with SNB-19 CNS, 116%; in the assay on U251 CNS it was 67%; in the assay with PC-3 prostate, 71.9%. Also, the growth with SK-MEL-5 melanoma was 92%; in the assay with UACC-62 melanoma, 105%; with LOX IMVI melanoma it was 76.7%; with SK-MEL-28 melanoma it was 118%.
As to `COc1ccc(C(=O)c2cc(OC)c(OC)c(OC)c2)cc1OC(C)=O`, the growth in the assay on HCT-15 colon is 12.7%; with HT29 colon, 18.8%; with SNB-75 CNS it was 40.4%; with SNB-19 CNS it was 28.3%; in the assay with U251 CNS, 6.47% (active); with PC-3 prostate it was 14.1%. Besides, the growth in the assay with SK-MEL-5 melanoma is -35.1% (active); with UACC-62 melanoma, 38.9%; with LOX IMVI melanoma, 19.7%; with SK-MEL-28 melanoma, 56.6%.
For the compound `N#Cc1c(Br)n(C2OC(CO)C(O)C2O)c2ncnc(N)c12` (centres undefined), the growth in the assay with HCT-15 colon is 43.9%; in the assay on HT29 colon, 43.8%; with SNB-75 CNS it was 76.2%; in the assay on SNB-19 CNS, 101%; with U251 CNS it was 69.4%; in the assay on PC-3 prostate it was 16.5%. Also, the growth in the assay on SK-MEL-5 melanoma was 95.9%; in the assay with UACC-62 melanoma it was 77.9%; in the assay with LOX IMVI melanoma it was 57.2%; in the assay on SK-MEL-28 melanoma it was 43.7%.
Take `Clc1ccc(CO/N=C(\Cn2ccnc2)c2ccc(Cl)cc2Cl)c(Cl)c1`: the growth in the assay with HCT-15 colon is 6.36% (active); in the assay on HT29 colon, -19.4% (active); with SNB-75 CNS, 30.4%; with SNB-19 CNS, 17.7%; in the assay with U251 CNS it was -21.2% (active); in the assay on PC-3 prostate, 4.16% (active). Moreover, the growth in the assay with SK-MEL-5 melanoma is -93.5% (active); in the assay with UACC-62 melanoma, 1.19% (active); in the assay with LOX IMVI melanoma, -47.4% (active); in the assay with SK-MEL-28 melanoma, 28%.
In the case of `COc1cc(/C=C/[N+](=O)[O-])cc(OC)c1`, the growth in the assay with HCT-15 colon is -44.5% (active); in the assay with HT29 colon it was -25.6% (active); in the assay on SNB-75 CNS it was 25.1%; in the assay with SNB-19 CNS it was 24.6%; with U251 CNS, -50.9% (active); in the assay on PC-3 prostate, -25.4% (active). Also, the growth was 8.23% (active) in the assay on SK-MEL-5 melanoma, 2.61% (active) with UACC-62 melanoma, -93.9% (active) in the assay with LOX IMVI melanoma and -16.9% (active) in the assay with SK-MEL-28 melanoma.
In the case of `CCCCCCCC[N+](C)(CCCCCCCC)CCCCCCCC`, the growth in the assay on HCT-15 colon was -75% (active); with HT29 colon it was -100% (active); in the assay with SNB-75 CNS, -100% (active); in the assay with SNB-19 CNS it was -89.6% (active); in the assay with U251 CNS it was -75% (active); with PC-3 prostate it was -91.3% (active). In addition, the growth is -100% (active) in the assay on SK-MEL-5 melanoma, -94.5% (active) with UACC-62 melanoma, -74.7% (active) with LOX IMVI melanoma and -100% (active) in the assay on SK-MEL-28 melanoma.
